Activity calls are given as the source filed them. Calls follow the shape of the dose curve; as a rule, active = well fitted curve in the direction sought with a large enough effect; inconclusive = small, poorly fitted or top-dose-only effect, or another doubt; inactive = no such curve, though single readings can be large or run the other way.
molecular target: Hexokinase-4 (Homo sapiens) + Glucokinase regulatory protein (Homo sapiens) (UniProt P35557+Q14397); experiment: qHTS assay for inhibitors of recombinant human GCK-GKRP interaction: Diaphorase-coupled assay (AID 743205); details: G6PDH/diaphorase resorufin fluorescence; series mostly up to 57.5 µM
Sequence (P35557 whole entry, looked up): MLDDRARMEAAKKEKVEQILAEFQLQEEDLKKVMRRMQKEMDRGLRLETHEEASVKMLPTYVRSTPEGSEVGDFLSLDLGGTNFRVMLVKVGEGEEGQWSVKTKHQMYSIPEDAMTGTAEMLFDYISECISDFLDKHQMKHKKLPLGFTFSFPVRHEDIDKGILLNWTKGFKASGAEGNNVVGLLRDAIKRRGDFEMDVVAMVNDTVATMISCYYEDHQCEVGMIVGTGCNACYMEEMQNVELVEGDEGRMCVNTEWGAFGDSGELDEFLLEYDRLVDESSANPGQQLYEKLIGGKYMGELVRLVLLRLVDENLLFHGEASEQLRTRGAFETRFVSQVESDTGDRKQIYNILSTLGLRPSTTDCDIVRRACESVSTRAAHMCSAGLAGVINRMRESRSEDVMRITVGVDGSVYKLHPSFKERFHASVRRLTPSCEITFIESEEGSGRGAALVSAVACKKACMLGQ
Sequence (Q14397 whole entry, looked up): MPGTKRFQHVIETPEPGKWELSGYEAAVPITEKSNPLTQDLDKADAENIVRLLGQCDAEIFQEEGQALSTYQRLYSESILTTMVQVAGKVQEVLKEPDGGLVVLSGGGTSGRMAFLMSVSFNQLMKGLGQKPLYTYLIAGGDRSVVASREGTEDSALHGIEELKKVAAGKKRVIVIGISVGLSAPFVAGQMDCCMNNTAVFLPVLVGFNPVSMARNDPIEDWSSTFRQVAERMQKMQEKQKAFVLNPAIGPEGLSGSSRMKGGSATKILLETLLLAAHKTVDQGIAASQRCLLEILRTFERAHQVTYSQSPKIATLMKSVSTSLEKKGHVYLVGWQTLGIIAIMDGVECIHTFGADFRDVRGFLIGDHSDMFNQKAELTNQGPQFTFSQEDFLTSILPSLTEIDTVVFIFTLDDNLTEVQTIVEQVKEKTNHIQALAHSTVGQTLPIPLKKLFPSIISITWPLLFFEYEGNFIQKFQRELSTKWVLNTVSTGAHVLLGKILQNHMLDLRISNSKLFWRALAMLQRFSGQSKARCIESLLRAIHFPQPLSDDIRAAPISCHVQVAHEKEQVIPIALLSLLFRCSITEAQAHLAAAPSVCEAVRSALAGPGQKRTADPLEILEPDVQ
Source text: Glucokinase (GCK) is a glucose sensor in hepatocytes and pancreatic beta-cells. Hepatic GCK is regulated by glucokinase regulatory protein (GKRP), which is predominantly localized to the liver. GKRP binds to GCK inhibiting its activity in the fasting state while in the presence of glucose the GKRP is displaced. There is an additional layer of regulation by fructose 1-phosphate and fructose 6-phosphate, which inhibit and enhance the GCK-GKRP interaction, respectively. GCK plays a role in glucose homeostasis and there is an interest in the development of strategies to activate GCK to lower blood glucose levels in type 2 diabetes. To date the majority of effort has focused on direct activation of GCK and the assays developed herein look to activate GCK by inhibiting its binding to GKRP. A compound that inhibits the interaction of GCK with GKRP could be important for the treatment of diabetes and can also be used as a tool compound to further elucidate GCK-GKRP biology. To that end, we have developed a sensitive HTS biochemical assay where in GCK activity is coupled to G6PDH and Diaphorase to interrogate the GCK-GKRP interaction. This assay was screened against a small compound library to look for modulators of activity.
2 uL of substrate (columns 1-48) are dispensed into Greiner, black solid-bottom 1536-well assay plates. Compounds (23 nL) are then transferred via Kalypsys pin tool equipped with 1536-pin array (10 nL slotted pins, V&P Scientific, San Diego, CA). The library compounds are in columns 5-48 and columns 1-4 serve as controls with DMSO in columns 1 and 3 and 26 mM 1:1.5 fold serial of gluckokinase activator (GKA-EMD) in column 2 and 26 mM of the glucokinase activator (GKA-EMD) in column 4. Following addition of compound and a 20 minute incubation, 1 uL of enzyme mix (GST-GCK, FLAG-GKRP and diaphorase) is added to columns 1, 2, 4-48 and 1 uL of no enzyme mix (FLAG-GKRP and diaphorase) is added to column 3 and the fluorescent product resorufin generated from resazurin was monitored on a Viewlux (PerkinElmer, Shelton, CT, USA) with excitation at 525 nm and emission at 590 nm in kinetic mode where the plate was read every minute for 30 minutes. The final concentration of reagents in the reaction are 25 mM Hepes pH 7.6, 25 mM KCl, 2 mM MgCl2, 1.4 mM 2-mercaptoethanol, 0.025% BSA, 0.01% Tween-20, 0.15 mM NADP+, 5 mM glucose, 0.4 mM ATP, 4 U/ml G6PDH, 0.1 mM resazurin, 10 nM GST-GCK, 10 nM FLAG-GKRP, diaphorase (0.1 mg/mL). Data are normalized to DMSO-treated control columns with (maximum signal) and without (minimum signal) enzyme.

Question: `CCCN(CCC)C(=O)C(CCC(=O)O)NC(=O)c1ccccc1` (stereo not given) was tested. Which outcome did it give?
Answer: inactive

Question: With `CN1CCN(CC(=O)N2c3ccccc3C(=O)Nc3cccnc32)CC1` as the compound, how does the outcome read?
Answer: inactive

Question: For `Cc1ccc(Cl)c(Nc2ccccc2C(=O)O)c1Cl`, which outcome is on record?
Answer: inactive

Question: Which outcome does the source give for `N[C@@H](COP(=O)(O)O)C(=O)O` here?
Answer: inactive

Question: For `CN1C[C@H](C(=O)N[C@]2(C)O[C@@]3(O)[C@@H]4CCCN4C(=O)[C@H](Cc4ccccc4)N3C2=O)C[C@@H]2c3cccc4[nH]cc(c34)C[C@H]21`, which outcome is on record?
Answer: inactive

Question: For `O=c1[nH]c(=O)n([C@H]2C[C@H](O)[C@@H](CO)O2)cc1Br`, which outcome is on record?
Answer: inactive

Question: With `CCN(CC)CCOCCOC(=O)C1(c2ccccc2)CCCC1` as the compound, how does the outcome read?
Answer: inactive

Question: `COc1ccc2c(c1OC)C(=O)O[C@@H]2[C@H]1c2c(cc3c(c2OC)OCO3)CCN1C` was tested. Which outcome did it give?
Answer: inactive

Question: Which outcome does the source give for `CN(C)C/C=C(/c1ccc(Br)cc1)c1cccnc1` here?
Answer: inactive

Question: `CCN(Cc1ccncc1)C(=O)C(CO)c1ccccc1` (stereo not given) was tested. Which outcome did it give?
Answer: inactive

Question: For `C[C@H](CS)C(=O)N1CCC[C@H]1C(=O)O`, which outcome is on record?
Answer: inactive

Question: How did the outcome turn out when `Nc1ncn([C@@H]2O[C@H](CO)[C@@H](O)[C@H]2O)c(=O)n1` was run?
Answer: inactive

Question: Which outcome does the source give for `CN1C(=O)CC[C@H]1c1cccnc1` here?
Answer: inactive

Question: With `CCCOc1ccccc1-c1nc2n[nH]nc2c(=O)[nH]1` as the compound, how does the outcome read?
Answer: inactive

Question: With `NC/C=C/C(=O)O` as the compound, how does the outcome read?
Answer: inactive

Question: For `O=C(O)CP(=O)(O)O`, which outcome is on record?
Answer: inactive

Question: For `CC(C)(C)c1ccc(C(=O)CCCN2CCC(OC(c3ccccc3)c3ccccc3)CC2)cc1`, which outcome is on record?
Answer: inactive

Question: `CCOC(=O)C1=C(C)NC(C)=C(C(=O)OC)C1c1cccc(Cl)c1Cl` (stereo not given) was tested. Which outcome did it give?
Answer: inactive

Question: How did the outcome turn out when `CSc1ccc(C(=O)c2[nH]c(=O)[nH]c2C)cc1` was run?
Answer: inactive

Question: For `CCNC(=O)N1CCN(CCCC(c2ccc(F)cc2)c2ccc(F)cc2)CC1`, which outcome is on record?
Answer: inactive

Question: With `CCCCNc1c(C(=O)OCC)c(C)nc2c1cnn2CC` as the compound, how does the outcome read?
Answer: inactive

Question: `CC(C)NNC(=O)c1ccncc1` was tested. Which outcome did it give?
Answer: inactive

Question: For `CC(C)[N+](C)(CCOC(=O)C1c2ccccc2Oc2ccccc21)C(C)C`, which outcome is on record?
Answer: inactive

Question: How did the outcome turn out when `C[n+]1cc2c3c(ccc2c2ccc4cc5c(cc4c21)OCO5)OCO3` was run?
Answer: inactive

Question: With `CCc1c(C)[nH]c2c1C(=O)C(CN1CCOCC1)CC2` (stereo not given) as the compound, how does the outcome read?
Answer: inactive

Question: How did the outcome turn out when `CCN(CC)CCNC(=O)c1cc(S(C)(=O)=O)ccc1OC` was run?
Answer: inactive

Question: For `COCC(=O)O[C@]1(CCN(C)CCCc2nc3ccccc3[nH]2)CCc2cc(F)ccc2[C@@H]1C(C)C`, which outcome is on record?
Answer: inactive

Question: `CC(=O)OC(C)C[N+](C)(C)C` (stereo not given) was tested. Which outcome did it give?
Answer: inactive

Question: Which outcome does the source give for `OCCN1CCN(CC/C=C2/c3ccccc3Sc3ccc(C(F)(F)F)cc32)CC1` here?
Answer: inactive

Question: How did the outcome turn out when `CCN(CC)CCNC(=O)c1ccc(NC(C)=O)cc1` was run?
Answer: inactive

Question: With `Nc1c2c(nc3ccccc13)CCCC2O` (stereo not given) as the compound, how does the outcome read?
Answer: inactive

Question: For `c1ccc2c(c1)CCCC2C1=NCCN1` (stereo not given), which outcome is on record?
Answer: inactive

Question: For `CCN1CCc2nc(N)oc2CC1`, which outcome is on record?
Answer: inactive

Question: How did the outcome turn out when `CCCCCN(CCCCC)C(=O)C(CCC(=O)O)NC(=O)c1ccc(Cl)c(Cl)c1` (stereo not given) was run?
Answer: inactive

Question: For `OC(CCN1CCCCC1)(c1ccccc1)C1CCCCC1` (stereo not given), which outcome is on record?
Answer: inactive

Question: For `CCO/C([O-])=N/c1c[n+](N2CCOCC2)no1`, which outcome is on record?
Answer: inactive

Question: `C[N+](C)(C)CCOC(N)=O` was tested. Which outcome did it give?
Answer: inactive

Question: `COc1cc2c(cc1OC)-c1cc(=Nc3c(C)cc(C)cc3C)n(C)c(=O)n1CC2` was tested. Which outcome did it give?
Answer: inactive

Question: For `COCCCC/C(=N\OCCN)c1ccc(C(F)(F)F)cc1`, which outcome is on record?
Answer: inactive

Question: `CN(C)C(=O)Oc1cccc([N+](C)(C)C)c1` was tested. Which outcome did it give?
Answer: inactive
